Shown are actives, neighbours in structure and some others; about 1.7% of the full set was active somewhere.
TRPML1 blocker: qHTS for Inhibitors of the Human Mucolipin Transient Receptor Potential 1 (TRPML1) | activity change, negative = inhibition, % (test concentration not listed) | TRPML1-inducible cells, Ca2+ dye fluorescence, FDSS; stronger effect = lower value; inhibition of EC80 agonist-evoked calcium signal | 390,000 tested, 0.02% active; in the data active = activity change below about -50%; inconclusive = between about -30% and that limit;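 note: stimulus is agonist 54-4 at its EC80 concentration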
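TRPML1-DL cells, Tet-induced overnight (~16 h, 37 °C) at 1,500 cells/well, were loaded with Ca8 no-wash dye plus quencher for 45-90 min at room temperature. Compounds were pinned during FDSS kinetic reading; agonist 54-4 at EC80 (4 uM final) then added.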
TRPML1 ag: qHTS for Agonists of the Human Mucolipin Transient Receptor Potential 1 (TRPML1). TRPML1-expressing cells, Ca2+ dye fluorescence, FDSS. activation, % (test concentration not listed). 410,000 tested, 0.12% active; in the data active = activation above about 50%; inconclusive = mostly about 30% to 49%
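In this qHTS format, compounds were pin-transferred onto Ca8-dye-loaded TRPML1-DL cells induced with Tet overnight, and intracellular Ca2+ fluorescence was recorded kinetically for 110 s after a 10 s baseline. A subsequent 4uM final 54-4 (EC80) addition followed by a second 110 s read served as the antagonist phase.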
TRHR PAM: qHTS for Small Molecule Agonists and Allosteric Enhancers of Human TRH Receptor: Primary Screen for Enhancers | enhancement, % at 2 µM | TRHR cells, fluo-8 calcium fluorescence, EC20 TRH enhancement | AID 493056, 2011 | Thyrotropin-releasing hormone receptor (Homo sapiens), P34981 | 360,000 tested, 0.66% active; in the data active = enhancement above about 30%
Target sequence (P34981 whole entry, looked up): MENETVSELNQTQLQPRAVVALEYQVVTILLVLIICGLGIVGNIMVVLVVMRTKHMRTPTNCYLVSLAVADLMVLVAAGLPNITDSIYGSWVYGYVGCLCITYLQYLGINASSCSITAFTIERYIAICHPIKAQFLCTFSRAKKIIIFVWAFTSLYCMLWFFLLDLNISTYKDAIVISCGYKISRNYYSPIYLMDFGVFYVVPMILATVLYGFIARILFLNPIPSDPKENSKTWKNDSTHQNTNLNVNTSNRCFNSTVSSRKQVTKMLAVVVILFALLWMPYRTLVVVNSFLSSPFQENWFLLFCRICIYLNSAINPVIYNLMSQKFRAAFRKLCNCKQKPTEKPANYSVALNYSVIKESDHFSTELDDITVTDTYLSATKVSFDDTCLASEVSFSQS
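TRHR-expressing cells loaded with fluo-8 calcium dye were read kinetically (ex 480/em 530) during compound addition, then stimulated with an EC20 of TRH (10 nM final). Enhancement of the Gq-mediated intracellular calcium response was scored.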
TRHR agonist: qHTS for Small Molecule Agonists and Allosteric Enhancers of Human TRH Receptor: Primary Screen for Agonists | AID 493084, 2011 | TRHR cells, calcium flux fluo-8, FDSS agonist mode | 360,000 tested, 0.18% active | activation, % at 2 µM | Thyrotropin-releasing hormone receptor (Homo sapiens), P34981; in the data active = activation above about 30%
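Fluo-8-loaded TRHR cells; 10 s baseline, compound added, kinetic Ca2+ fluorescence read 1/s, agonist mode.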
KCNH2 WT inh: qHTS for Inhibitors of KCHN2 3.1: Wildtype qHTS; Voltage-gated inwardly rectifying potassium channel KCNH2 (Homo sapiens), Q12809; U2OS, BacMam KCNH2, thallium flux FluxOr; stronger effect = lower value; activity change, % at 1.84 µM; 340,000 tested, 0.37% active;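 active = maximum activity change below -70%; inconclusive = maximum activity change between -70% and -50%; inactive = maximum activity change above -50%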
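U2OS cells were transduced with wild-type KCNH2 virus (2.03 x 10^8 / mL) for 4 h at room temperature, then cultured overnight at 37 C. Thallium flux was read with FluxOr dye. Rate constants were normalized to DMSO controls.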
KCNH2 3.1 block: qHTS for Inhibitors of KCHN2 3.1: Mutant qHTS | Potassium voltage-gated channel subfamily H member 2, brain isoform KCNH2 3.1 (human) | U2OS KCNH2 3.1, thallium flux FluxOr; stronger effect = lower value | activity change, % (tested at about 1.8 µM) | 340,000 tested, 0.95% active;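 active = maximum activity change below -70%; inconclusive = maximum activity change from -70% to -50%; inactive = maximum activity change above -50%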;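 note: thallium influx rate constant from kinetic fluorescence after stimulation buffer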
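Measured as rate of thallium-driven FluxOr signal in transduced U2OS cells carrying the 3.1 channel, read kinetically for 2 min upon stimulation; values are rate constants scaled to DMSO control wells.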
A number is an active result; – = inactive; ? = inconclusive; · = not tested or not shown.

SMILES | TRPML1 blocker | TRPML1 ag | TRHR PAM | TRHR agonist | KCNH2 WT inh | KCNH2 3.1 block
COC(=O)[C@H](CC(C)C)NC(=O)/C=C/[C@H]1O[C@@H](n2ccc(=O)[nH]c2=O)[C@H](O)[C@@H]1O | – | – | · | · | · | ·
C[C@H](CO)N1C[C@H](C)[C@@H](CN(C)C(=O)Nc2ccccc2)Oc2c(NS(=O)(=O)c3cccs3)cccc2C1=O | – | – | · | · | – | –
Cc1cc(N/N=C/c2ccc(Cl)cc2Cl)nc(NCc2ccccc2)n1 | – | – | – | – | – | ?
COc1ccc(N2C(=NC(=O)CCC3CCCC3)SC3CS(=O)(=O)CC32)cc1 (centres undefined) | – | – | – | – | – | –
Cc1ccc(C(=O)Nc2ccccc2N2CCCCC2)cc1[N+](=O)[O-] | – | – | – | – | – | -83
CC1(C)Cc2c(cnn2-c2ccccc2)C(NC(=O)c2ccoc2)C1 (centres undefined) | – | – | – | – | ? | –
CC(=O)c1c(C)n(-c2ccccc2Br)c2ccc(O)cc12 | – | – | – | – | – | –
Cc1cc(C(=O)OCC(=O)N(C)c2ccccc2)ccc1[N+](=O)[O-] | – | – | 35 | – | – | –
Cc1ccc2c(c1)N(C(=O)CCC(=O)NCCCN1CCC(Cc3ccccc3)CC1)CCO2 | – | – | – | – | – | -116
C=CCn1c(SCC(=O)c2c(N)n(C)c(=O)n(C)c2=O)nnc1-c1ccoc1C | – | – | · | · | – | –
C[C@@H]1CN([C@@H](C)CO)C(=O)c2cc(C#CCN(C)C)cnc2O[C@H]1CN(C)Cc1ccc2c(c1)OCO2 | – | – | · | · | – | –
CC1CCc2sc3ncn4nc(C(=O)NCc5ccco5)nc4c3c2C1 (centres undefined) | – | – | – | – | – | -77
CC1CCN(c2ccc([N+](=O)[O-])cc2C(=O)O)CC1 | – | – | – | – | -133 | -178
CCCC(=O)N1CCN(c2ccc(NC(=O)c3cccs3)cc2Cl)CC1 | ? | – | – | – | – | –
OCCCc1nc2n(n1)C(c1cccs1)C=C(c1ccccc1)N2 (centres undefined) | · | · | – | 41 | · | ·
C=CCn1c(O)c2ccc(C(=O)N=NC(=O)c3ccc(F)cc3)cc2c1O | – | – | – | – | – | –
Cc1ccc(OCC(=O)N2CCN(c3ccc([N+](=O)[O-])c(N4CCOCC4)c3)CC2)cc1 | – | – | – | – | – | –
COc1cccc(C(=O)NC(=S)N2CCN(c3ccc(C(F)(F)F)cc3[N+](=O)[O-])CC2)c1 | – | – | – | – | – | –
CCOC(=O)c1c(C)oc2nc(C)nc(NCc3ccccc3OC)c12 | – | – | – | – | · | ·
CCc1nccn1S(=O)(=O)c1ccc2ccc(C)cc2c1 | – | – | – | – | – | -71
O=C(NCC1OCCCN1S(=O)(=O)c1cc(F)ccc1F)C(=O)NC1CCCC1 (centres undefined) | – | – | – | – | – | –
COC(=O)c1cnn2c1C(=O)N(Cc1cccs1)CC2 | – | – | 34 | – | – | –
COc1ccc(Cl)cc1NC(=O)N1CCN(C2CCCCC2)CC1 | – | – | 36 | – | – | –
O=C(c1ccccc1Oc1ccc(C(F)(F)F)cc1[N+](=O)[O-])N1CCOCC1 | – | – | – | – | – | –
CC1(C)CC(=O)C(CC(=O)c2ccccc2)=C(NN=C(N)N)C1 | – | – | · | · | – | –
SMILES | TRPML1 blocker | TRPML1 ag | TRHR PAM | TRHR agonist | KCNH2 WT inh | KCNH2 3.1 block
COc1ccc(CN(C)C(=O)/C=C/[C@H]2O[C@@H](n3cc(C)c(=O)[nH]c3=O)C[C@@H]2O)cc1OC | – | – | · | · | · | ·
CN1CCN(c2ccccc2NC(=O)c2cc(Br)ccc2Cl)CC1 | – | – | – | – | – | -87
COc1ccc(NC(=O)C2CCN(c3cc(C)nc4c(-c5ccc(Cl)cc5)c(C)nn34)CC2)cc1 | – | – | – | – | · | ·
CCOCCCNC(=O)C1CCCN(Cc2nc(-c3ccc(CC)cc3)oc2C)C1 (centres undefined) | – | – | 32 | – | · | ·
O=C(Nc1ccn(-c2ccccc2)n1)c1ccc(S(=O)(=O)N2CCCCCC2)cc1 | – | – | – | – | – | -83.8
CC1CCN(c2ccc3c(c2)S(=O)(=O)c2cccc(C(=O)NCc4cccc(F)c4)c2C3=O)CC1 | – | ? | – | 53 | – | –
CCCCn1c2c(c(=O)n(C)c1=O)C(c1ccc(OC)cc1)N1CCCCCC1=N2 (centres undefined) | – | – | – | – | – | -75
O=C1[C@H]2[C@@H](C(=O)N1c1cccc3ccccc13)C1(C(=O)c3ccccc3C1=O)N1CCC[C@@H]21 | – | – | 34 | – | – | –
COc1nc(-c2ccc(C)cc2)ccc1-c1noc(-c2cccnc2)n1 | – | ? | – | – | – | –
OCC1(CCCc2ccccc2)CCN(Cc2ccc(F)cc2)CC1 | – | – | – | – | – | –
CCSCCOC(=O)C1=C(C)NC(=O)NC1c1ccc2c(c1)OCO2 (centres undefined) | – | – | 37 | – | – | –
S=C(NCc1ccco1)N1CCN(c2nc(-c3ccccc3)cs2)CC1 | – | – | 30 | – | – | –
COC(=O)c1cc2occc2n1Cc1cccc(C)c1 | – | – | – | – | – | ·
CNC(=S)N(CCCN(C)C)Cc1cc2cc3c(cc2[nH]c1=O)OCCO3 | – | – | – | – | – | –
CCOC(=O)CC1C(=O)NCCN1Cc1cccc(OC)c1 (centres undefined) | – | – | 36 | – | – | –
O=C(CSc1nnc(SCc2ccccc2)s1)NNC(=S)Nc1ccccc1 | – | – | – | – | -85 | –
COc1ccc(OCC(=O)N/N=C2/C=C(C)CC2)cc1 | – | – | 33 | – | – | –
O=[N+]([O-])c1ccc(N/N=C/c2c[nH]c3ccccc23)cc1 | – | ? | – | 32 | – | –
CCOc1ccc(CN2CCN(Cc3nc(C(C)C)cs3)CC2CCO)cc1 (centres undefined) | – | – | – | – | · | -96.1

Bioassay records as filed in PubChem BioAssay.
